According to PubChem BioAssay (NCI):
This is part of a sample that, as a whole, favours compounds with a hit. Of some 83,000 tested, about 20% had one in any assay.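 The endpoint reported here, percent growth, reads 100 for growth as untreated, 0 for no net growth and -100 for all cells dead.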 A number with no mark means an inactive call. Activity calls are given as the source filed them. The calls were made as follows: active = growth percent below 10; inactive = the rest.

Legend:
Assay in all cases: NCI-60 one-dose screen, 48 h (100 = growth as untreated, 0 = no growth, -100 = all killed)
Conditions in all cases: 10 µM unless noted
HCT-15 colon = system: HCT-15 colon
HT29 colon = system: HT29 colon
SNB-75 CNS = system: SNB-75 CNS
SNB-19 CNS = system: SNB-19 CNS
U251 CNS = system: U251 CNS
PC-3 prostate = system: PC-3 prostate
SK-MEL-5 melanoma = system: SK-MEL-5 melanoma
UACC-62 melanoma = system: UACC-62 melanoma
LOX IMVI melanoma = system: LOX IMVI melanoma
SK-MEL-28 melanoma = system: SK-MEL-28 melanoma
SK-MEL-2 melanoma = system: SK-MEL-2 melanoma
SN12C renal = system: SN12C renal
UO-31 renal = system: UO-31 renal
TK-10 renal = system: TK-10 renal
ACHN renal = system: ACHN renal
CAKI-1 renal = system: CAKI-1 renal
A498 renal = system: A498 renal
CCRF-CEM leukemia = system: CCRF-CEM leukemia
MOLT-4 leukemia = system: MOLT-4 leukemia
EKVX NSCLC = system: EKVX NSCLC

O=C(Nc1cc(Cl)ccc1O)c1ccccc1Nc1ccnc(C(F)(F)F)c1
growth (HCT-15 colon): 14.1%
growth (HT29 colon): 38.2%
growth (SNB-75 CNS): 55.6%
growth (SNB-19 CNS): 16.2%
growth (U251 CNS): 10.8%
growth (PC-3 prostate): 7.3% (active)
growth (SK-MEL-5 melanoma): -43.8% (active)
growth (UACC-62 melanoma): 23.1%
growth (LOX IMVI melanoma): 18.8%
growth (SK-MEL-28 melanoma): 75%
growth (SK-MEL-2 melanoma): 31.8%
growth (SN12C renal): 3.5% (active)
growth (UO-31 renal): 1.11% (active)
growth (TK-10 renal): 74.5%
growth (ACHN renal): 7.95% (active)
growth (CAKI-1 renal): 72.1%
growth (A498 renal): 53.7%
growth (CCRF-CEM leukemia): -2.43% (active)
growth (MOLT-4 leukemia): -25% (active)

Cc1ccc(OCCOCCOCCOc2ccc(C)n(O)c2=S)c(=S)n1O
growth (HCT-15 colon): 35.8%
growth (HT29 colon): 30%
growth (SNB-75 CNS): 59.2%
growth (SNB-19 CNS): 33.8%
growth (U251 CNS): 31.1%
growth (PC-3 prostate): 34.7%
growth (SK-MEL-5 melanoma): 58.3%
growth (UACC-62 melanoma): 15.6%
growth (LOX IMVI melanoma): 30.5%
growth (SK-MEL-28 melanoma): 48.8%
growth (SK-MEL-2 melanoma): 57%
growth (EKVX NSCLC): 24.9%
growth (SN12C renal): 28.7%
growth (UO-31 renal): 42%
growth (ACHN renal): 44.6%
growth (CAKI-1 renal): 31.7%
growth (A498 renal): 52.5%
growth (CCRF-CEM leukemia): 11.2%
growth (MOLT-4 leukemia): 10.7%

Cc1ncc(C(=O)Nc2ccc(CN3CCN(C)CC3)c(C(F)(F)F)c2)cc1C#Cc1cnc(N)c2ccc(C#N)cc12
growth (HCT-15 colon): -77.4% (active)
growth (HT29 colon): -6.14% (active)
growth (SNB-75 CNS): -11.5% (active)
growth (SNB-19 CNS): 52%
growth (U251 CNS): 19.9%
growth (PC-3 prostate): 11.7%
growth (SK-MEL-5 melanoma): -79.7% (active)
growth (UACC-62 melanoma): -8.26% (active)
growth (LOX IMVI melanoma): -90% (active)
growth (SK-MEL-28 melanoma): -55.9% (active)
growth (SK-MEL-2 melanoma): -6.37% (active)
growth (EKVX NSCLC): 50.4%
growth (SN12C renal): 10.4%
growth (UO-31 renal): -24.4% (active)
growth (ACHN renal): -79.6% (active)
growth (CAKI-1 renal): -72.6% (active)
growth (A498 renal): -41% (active)
growth (CCRF-CEM leukemia): 3.7% (active)
growth (MOLT-4 leukemia): 8.65% (active)

COc1cc2c(c(OC)c1OC)C(=O)CC(c1cccc(C(=O)Nc3ccc(C#N)cc3)c1)O2 (stereo not drawn)
growth (HCT-15 colon): 63%
growth (HT29 colon): 86.4%
growth (SNB-75 CNS): 74.8%
growth (SNB-19 CNS): 89.5%
growth (U251 CNS): 94.7%
growth (PC-3 prostate): 39.2%
growth (SK-MEL-5 melanoma): 37.5%
growth (UACC-62 melanoma): 34.8%
growth (LOX IMVI melanoma): 79.6%
growth (SK-MEL-28 melanoma): 95.6%
growth (SK-MEL-2 melanoma): 74.6%
growth (EKVX NSCLC): 80.2%
growth (SN12C renal): 72.1%
growth (UO-31 renal): 52%
growth (ACHN renal): 79.4%
growth (CAKI-1 renal): 71.6%
growth (A498 renal): 72.1%
growth (CCRF-CEM leukemia): 25%
growth (MOLT-4 leukemia): 20%

Clc1ccc(-c2nc(C(Cl)Cl)nc3cc(-c4ccccc4)nn23)cc1
growth (HCT-15 colon): 8.19% (active)
growth (HT29 colon): 5.93% (active)
growth (SNB-75 CNS): -13.1% (active)
growth (SNB-19 CNS): 25.2%
growth (U251 CNS): 7% (active)
growth (PC-3 prostate): 41.2%
growth (SK-MEL-5 melanoma): 82.2%
growth (UACC-62 melanoma): 79.8%
growth (LOX IMVI melanoma): 78.5%
growth (SK-MEL-28 melanoma): 47.9%
growth (SK-MEL-2 melanoma): 84.5%
growth (EKVX NSCLC): -12.8% (active)
growth (SN12C renal): 65.1%
growth (UO-31 renal): 47.3%
growth (ACHN renal): -52.8% (active)
growth (CAKI-1 renal): -15.8% (active)
growth (A498 renal): -15.8% (active)
growth (CCRF-CEM leukemia): 53.4%
growth (MOLT-4 leukemia): 31.7%

C#CCOc1cccc(Nc2ncnc3c2ncn3C2CCN(C(=O)CCl)C2)c1 (stereo not drawn)
growth (HCT-15 colon): 1.63% (active)
growth (HT29 colon): -68.4% (active)
growth (SNB-75 CNS): -3.65% (active)
growth (SNB-19 CNS): 13.7%
growth (U251 CNS): -92% (active)
growth (PC-3 prostate): -14.2% (active)
growth (SK-MEL-5 melanoma): -85.7% (active)
growth (UACC-62 melanoma): -66% (active)
growth (LOX IMVI melanoma): -86.5% (active)
growth (SK-MEL-28 melanoma): -43.9% (active)
growth (SK-MEL-2 melanoma): -0.328% (active)
growth (EKVX NSCLC): 5.11% (active)
growth (SN12C renal): -71.3% (active)
growth (UO-31 renal): -97.8% (active)
growth (ACHN renal): -98.9% (active)
growth (CAKI-1 renal): -97.4% (active)
growth (A498 renal): 85.9%
growth (CCRF-CEM leukemia): -28% (active)
growth (MOLT-4 leukemia): -26.8% (active)

CN(C)c1ccc(/C=C2\C=C(c3nc4ccccc4s3)OC2=O)cc1
growth (HCT-15 colon): 102%
growth (HT29 colon): 98.2%
growth (SNB-75 CNS): 87.2%
growth (SNB-19 CNS): 95.3%
growth (U251 CNS): 98.4%
growth (PC-3 prostate): 78.5%
growth (SK-MEL-5 melanoma): 96.4%
growth (UACC-62 melanoma): 75.4%
growth (LOX IMVI melanoma): 91%
growth (SK-MEL-28 melanoma): 106%
growth (EKVX NSCLC): 94%
growth (SN12C renal): 97.1%
growth (UO-31 renal): 73.4%
growth (TK-10 renal): 118%
growth (ACHN renal): 92.2%
growth (CAKI-1 renal): 76%
growth (A498 renal): 112%

CC1SC(c2ccccc2O)N(NC(=O)CCC(=O)c2nc3ncccc3[nH]2)C1=O (stereo not drawn)
growth (HCT-15 colon): 103%
growth (HT29 colon): 105%
growth (SNB-75 CNS): 83.8%
growth (SNB-19 CNS): 101%
growth (U251 CNS): 97.3%
growth (PC-3 prostate): 92.3%
growth (SK-MEL-5 melanoma): 95.1%
growth (UACC-62 melanoma): 99.4%
growth (LOX IMVI melanoma): 84.8%
growth (SK-MEL-28 melanoma): 113%
growth (SK-MEL-2 melanoma): 95.8%
growth (SN12C renal): 101%
growth (UO-31 renal): 66.9%
growth (TK-10 renal): 103%
growth (ACHN renal): 97.4%
growth (CAKI-1 renal): 80.3%
growth (A498 renal): 90.6%
growth (MOLT-4 leukemia): 123%

Cc1nc2sc(C(=O)Nc3cccc(Cl)c3C)c(N)c2cc1C(=O)/C=C/c1ccccc1
growth (HCT-15 colon): -66.4% (active)
growth (HT29 colon): -58.6% (active)
growth (SNB-75 CNS): 12.6%
growth (SNB-19 CNS): -41.8% (active)
growth (U251 CNS): -73.6% (active)
growth (PC-3 prostate): 0.225% (active)
growth (SK-MEL-5 melanoma): -10.8% (active)
growth (UACC-62 melanoma): 2.03% (active)
growth (LOX IMVI melanoma): -75.8% (active)
growth (SK-MEL-28 melanoma): 27.3%
growth (EKVX NSCLC): 43.9%
growth (SN12C renal): -55.6% (active)
growth (UO-31 renal): -60.1% (active)
growth (TK-10 renal): -12.9% (active)
growth (ACHN renal): 3.93% (active)
growth (CAKI-1 renal): -62.1% (active)
growth (A498 renal): -6.27% (active)
growth (CCRF-CEM leukemia): 8.78% (active)
growth (MOLT-4 leukemia): 16.8%
